Screens (PubChem BioAssay)
SIRT5 block = blocks human SIRT5 desuccinylation of peptide. actives 1.1% (n = 330,000). AID 652115. inhibition, % at 15 µM. Purified SirT5, succinyl-peptide AMC, trypsin-coupled fluorescence; in the data active = inhibition above about 15%
Target sequence (Q9NXA8 whole entry, looked up): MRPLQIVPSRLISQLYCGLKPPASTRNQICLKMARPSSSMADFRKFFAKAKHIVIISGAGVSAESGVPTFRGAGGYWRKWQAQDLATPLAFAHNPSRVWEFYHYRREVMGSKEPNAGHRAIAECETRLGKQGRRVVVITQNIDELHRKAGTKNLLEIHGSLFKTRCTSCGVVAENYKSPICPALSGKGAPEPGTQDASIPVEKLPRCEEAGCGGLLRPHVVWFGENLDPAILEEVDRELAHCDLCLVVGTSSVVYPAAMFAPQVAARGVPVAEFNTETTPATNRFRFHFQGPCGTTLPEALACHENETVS
FGF22 binding = shifts melting point of recombinant human FGF22; AID 651658; actives 1.5% (n = 340,000); activity (Tm shift, normalised), % at 9.99 µM; recombinant FGF22 thermal shift, SYPRO orange fluorescence; percent of sucrose octasulfate shift, DMSO zero;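 active = mean Tm shift, scaled 0 neutral to 100 positive control, at about 1.3% or above, every replicate too, limit read from the data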
dFosB act = enhances mouse delta FosB homodimer DNA binding. P13346. purified delta FosB, TAMRA-CDK5 oligo fluorescence polarization; percent of positive-control signal above neutral wells. activation, % at 25 µM. actives 0.99% (n = 340,000);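 active = mean activation above about 17%, with every replicate also reaching it, limit read from the data, passing the limit was not always enough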
Target sequence (P13346 whole entry, looked up): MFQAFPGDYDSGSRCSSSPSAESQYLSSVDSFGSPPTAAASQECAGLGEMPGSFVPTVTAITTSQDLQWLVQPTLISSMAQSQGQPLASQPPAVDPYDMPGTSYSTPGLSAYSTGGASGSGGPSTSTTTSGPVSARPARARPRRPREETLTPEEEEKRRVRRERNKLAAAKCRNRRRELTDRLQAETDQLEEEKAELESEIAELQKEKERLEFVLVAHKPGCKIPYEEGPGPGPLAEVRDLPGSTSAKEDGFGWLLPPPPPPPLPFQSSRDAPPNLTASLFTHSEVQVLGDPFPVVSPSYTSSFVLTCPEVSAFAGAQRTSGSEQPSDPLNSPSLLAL
PglD inh = PglD (C. jejuni) enzyme inhibition; purified PglD enzyme, DTNB colorimetric CoA detection; inhibition, % at 12.5 µM; actives 0.098% (n = 360,000); in the data active = inhibition above about 16%, passing the limit was not always enough
PvdQ acylase = blocks Pseudomonas aeruginosa PvdQ acylase activity. AID 488965. actives 0.063% (n = 340,000). inhibition, % at 10 µM. purified PvdQ acylase, fluorescence plate reader; in the data active = inhibition above about 30%, passing the limit was not always enough;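 also: 0% = vehicle neutral wells and 100% = reference inhibitor wells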
CDK5 p35 inh = CDK5/p35 (human) kinase inhibition; Q00535+Q15078; Recombinant CDK5/p35, ADP-Glo luminescence, 60 min; inhibition, % at 10 µM; actives 0.01% (n = 330,000); AID 488839;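 active = highest replicate inhibition of at least 50% and at least 75% of replicates reaching 50%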;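 also: plate controls were DMSO neutral control for no effect and GW8510 at 10 µM for full effect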
The depositor's hits bear a star; . = no result given. Most compounds without a hit are left out; they make up all but 2.8% or so of the library.

SMILES | SIRT5 block | FGF22 binding | dFosB act | PglD inh | PvdQ acylase | CDK5 p35 inh
Cc1noc(C)c1NC(=O)N(C)C[C@H]1OCCCC[C@H](C)Oc2ccc(NC(=O)Nc3ccc(F)cc3)cc2C(=O)N([C@@H](C)CO)C[C@@H]1C | -2.0 | -0.8 | . | -3.2 | . | .
CCc1ccc(Nc2n[n+](-c3ccccc3)c(-c3ccc(N(CC)CC)cc3)s2)cc1 | . | -0.1 | 74.6* | -5.1 | -26.5 | -1.1
C(=N/Nc1nccs1)/c1cccnc1 | 19.2* | 0.4 | -2.4 | . | -14.8 | 1.0
C[C@H](O)C#Cc1ccc2c(c1)O[C@H](CN(C)Cc1ccccc1)[C@H](C)CN([C@H](C)CO)S2(=O)=O | -2.7 | 0.0 | . | 0.6 | . | .
Cc1c(NC(=O)Cc2cccs2)cccc1[N+](=O)[O-] | -7.4 | 0.4 | -11.6 | . | -10.5 | 0.1
CCCNC(=O)N1C[C@H](O)COC[C@H]2O[C@H](CC(=O)N3CCC(Cc4ccccc4)CC3)CC[C@@H]21 | 11.4 | 0.0 | . | 3.0 | . | .
CCCNC(=O)Nc1ccc2c(c1)C(=O)N(C)[C@@H]1CC[C@@H](CC(=O)NCc3ccccc3)O[C@@H]1CO2 | -4.0 | -0.1 | . | 5.6 | . | .
Cc1ccc2nc(/C(C#N)=C/c3ccc(O)c(O)c3)[nH]c2c1 | 19.8* | 0.1 | -15.1 | -1.2 | 6.6 | 2.1
COC(=O)Cn1c(O)c(N=NC(=O)CNC(=O)c2ccc3c(c2)OCCO3)c2ccccc21 | 1.2 | 0.0 | -15.7 | 0.2 | -2.5 | -5.4
Nc1nonc1-n1nnc(C(=O)N/N=C/c2ccccc2Cl)c1CSc1ccccc1 | -3.0 | -0.1 | . | -1.9 | . | .
Nc1nccc(-c2cccs2)n1 | 1.7 | 43.4* | 6.4 | . | -12.0 | -0.9
CO[C@H]1CN(C)C(=O)c2ccc(NC(=O)c3cc(C)on3)cc2OC[C@@H](C)N(CC2CC2)C[C@@H]1C | 0.5 | 0.1 | . | 1.9 | . | .
COc1ccc(NC(=O)Nc2ccc3c(c2)CC(=O)N([C@H](C)CO)C[C@@H](C)[C@@H](CN(C)Cc2ccc(Cl)c(Cl)c2)O3)cc1 | . | -0.1 | . | 0.6 | . | .
O=C(OCC(=O)N1CCc2ccccc21)c1ccc(Cl)nc1 | . | . | -1.6 | -6.9 | -9.5 | -1.9
CC(=O)N1CCN(C(=O)c2cc(S(=O)(=O)Nc3ccc(S(C)(=O)=O)cc3)ccc2Cl)CC1 | 0.6 | 43.6* | 8.3 | . | -6.5 | -0.5
CC(C)c1ccc(NC(=O)COC(=O)COc2ccccc2)cc1 | -0.4 | 43.1* | -2.8 | . | -7.8 | -1.2
CCOc1ccc(-n2nnc3c(=O)n(CC(=O)N4CCCc5ccccc54)cnc32)cc1 | -6.2 | 0.0 | -25.5 | 3.8 | -20.1 | 0.0
CCCC#Cc1ccc2c(c1)O[C@@H](CN(C)C(=O)Nc1ccccc1F)[C@H](C)CN([C@@H](C)CO)S2(=O)=O | 16.5* | 0.2 | . | 4.6 | . | .
C[C@@H]1CN([C@@H](C)CO)C(=O)c2cc(C#C[C@@H](C)O)cnc2O[C@@H]1CN(C)Cc1cccc(F)c1 | -1.5 | 0.0 | . | 0.3 | . | .
Clc1ccccc1-c1nnc(CNC2CC2)o1 | -4.2 | 43.6* | 1.3 | . | -8.0 | -1.2
CCOC(=O)CC1(C)Sc2ccccc2N1S(=O)(=O)c1ccc(C)cc1 (configuration not stated) | . | 43.0* | . | . | . | .
CCOC(=O)C1(CC2CC2)CCN(C(=O)c2ocnc2C)CC1 | 1.2 | 0.0 | -1.8 | . | -2.6 | -0.3
COc1ccccc1Nc1c2ccccc2nc2ccccc12 | 0.7 | -0.3 | 37.3* | -5.2 | -4.6 | 0.0
C[C@H](CO)N1C[C@H](C)[C@@H](CN(C)C(=O)[C@H](C)c2ccccc2)OCc2ccccc2-c2ccccc2C1=O | 1.2 | -0.3 | . | -0.2 | . | .
CCN1[C@@H]2c3ccc(-c4ccncc4)c(=O)n3C[C@@H]2[C@@H](CO)[C@@H]1C(=O)NCc1ccccc1 | -1.3 | -0.1 | . | -1.6 | . | .
SMILES | SIRT5 block | FGF22 binding | dFosB act | PglD inh | PvdQ acylase | CDK5 p35 inh
Cc1cccc(Nc2nc(NCCCN3CCOCC3)nc(N)c2[N+](=O)[O-])c1 | -1.3 | 0.1 | 36.9* | -5.0 | -5.4 | 1.0
CC(=O)N1CCN(c2ccc(NC(=O)/C=C/c3ccccc3)cc2)CC1 | -0.2 | 43.6* | -10.1 | -0.8 | 0.1 | -0.2
O=C(Cc1n[nH]c(=O)c2ccccc12)N1CCN(c2ccc(F)cc2)CC1 | . | 0.1 | -8.4 | . | -6.3 | 1.9
COc1cccc(Cn2c(=O)sc3ccccc3c2=O)c1 | -2.5 | 43.3* | -4.1 | . | -11.7 | -0.1
CC(=O)N1CC[C@@H]2[C@H](CO)Nc3ccc(C#Cc4cccnc4)cc3[C@@H]21 | 17.9* | 0.0 | . | -0.4 | . | .
COc1ccc(NC(=O)/C(C#N)=C/c2c(C)nn(-c3ccc(F)cc3)c2Cl)cc1OC | -1.2 | -0.2 | -9.2 | 0.8 | -1.2 | 2.7
CCOc1ccc(NC(=O)CN(C)C(=O)c2cc([N+](=O)[O-])ccc2Sc2ccccc2)cc1OCC | 2.7 | 18.6* | -3.7 | -0.2 | -8.3 | -2.4
Cc1nn(Cc2cccc(C(=O)O)c2)c(C)c1[N+](=O)[O-] | 3.9 | 0.1 | -4.9 | 0.1 | 1.4 | 0.3
CC(Sc1nnc2ccccn12)C(N)=O (configuration not stated) | -0.1 | 43.2* | -5.7 | 1.3 | -14.9 | 0.3
Cc1sc(N/N=C/c2ccco2)nc1-c1ccccc1 | 0.1 | 43.6* | -7.2 | . | -6.1 | 0.5
CS(=O)(=O)N(CC(=O)N1CCN(Cc2ccccc2)CC1)c1ccc(F)cc1 | -2.0 | -0.1 | -6.3 | -4.4 | -10.6 | -0.1
C[C@H](O)C#Cc1ccc2c(c1)O[C@@H](CN(C)Cc1ccccc1)[C@H](C)CN([C@@H](C)CO)S2(=O)=O | 3.7 | 0.0 | . | -0.9 | . | .
COc1ccccc1C(=O)Nc1ccc2c(c1)OC[C@H](C)N(CC1CC1)C[C@H](C)[C@@H](OC)CN(C)C2=O | -13.5 | -0.2 | . | . | . | .
C[C@H](CO)N1C[C@H](C)[C@H](CN(C)CC2CCCCC2)Oc2ccc(NS(=O)(=O)c3ccc(Cl)cc3)cc2CC1=O | 29.1* | . | . | -1.5 | . | .
C/C=C/c1ccc([C@@H]2[C@H](CO)N(CC3CCCC3)C23CN(C(=O)COC)C3)cc1 | 12.3 | 0.0 | . | . | . | .
CCC(=O)N1[C@H](C(=O)OC)[C@@H](CO)[C@@H]2Cn3c(ccc(/C=C/c4ccccc4)c3=O)[C@@H]21 | -73.9 | 0.0 | . | 3.1 | . | .
Cc1cccnc1NS(=O)(=O)c1cccc([N+](=O)[O-])c1 | 2.3 | 0.0 | -12.1 | 1.9 | -10.5 | 0.9
